ELG1 genotoxic: genotoxicity induction in ELG1-luciferase HEK293T cells | HEK293T ELG1-luciferase reporter, luminescence, 16 h | Potency, µM (highest dose often 46 µM), without a hit: at the top dose activity change, positive = activation, hits mostly activators | hit rate 1.3% among 330,000 | AID 504466; further: % of control where 0% means no effect; nearly all actives have a fitted effect of over 60% in size
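Quantitative HTS format in 1536-well plates. HEK293T ELG1-luciferase reporter cells receive test compound and are incubated 16 hr at 37 °C, 5% CO2; ONE-Glo added, 30 min room temperature, then luminescence read.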
Luc counter: counter-screen: inhibitors of Kinase-Glo firefly luciferase; Q27757; Kinase-Glo luciferase, ATP luminescence, 8 min; Potency, µM (doses to about 38.3 µM), inactives show at the highest dose activity change, negative = inhibition, usual class: inhibitors; hit rate 0.28% among 200,000; AID 1379; further: on the % scale 0 is the no-effect control and ±100 the full control effect; nearly all actives have a fitted effect of over 60% in size
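Light output from Kinase-Glo luciferase with luciferin and 10 uM ATP in 50 mM imidazole pH 7.2, KCl, MgCl2, Tween 20, BSA; compound pin-delivered, 8-min ambient incubation, then luminescence read.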
SMN2 splice enh: increases expression of the SMN2 splice variant; HEK293 SMN2-luciferase splicing reporter, luminescence, 30-36 h; Potency, µM (highest dose often 46.1 µM), inactives show at the top dose activity change, positive = activation, actives largely listed as activators; hit rate 2.8% among 210,000; further: % of control where 0% means no effect; nearly all actives have a fitted effect of over 55% in size
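HEK293 cells carry an SMN2 […]–luciferase reporter in which exon 7 inclusion puts luciferase in frame. Cells were plated 10-12 h before compound addition, then incubated 30-36 h at 37C. ONE-Glo luminescence was read; sodium butyrate at 4.5 mM final served as control.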
NPC1 promoter act: activates the NPC1 promoter. Huh7 NPC1 promoter luciferase reporter, 24 h. hit rate 2.4% among 320,000. AID 485313. Potency, µM (series often up to 9.22 µM), inactives show at the top dose activation, hits mostly activators; further: % of control where 0% means no effect; nearly all actives have a fitted effect of over 60% in size
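Quantitative HTS used a cell-based reporter: Huh7 cells stably bearing the NPC1 promoter upstream of luciferase were treated with compounds for 24 h, and promoter activation was read as luminescence.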
FLuc counter: counter-screen for miR-21 project: firefly luciferase inhibitors or activators; purified FLuc, Km substrates, luminescence inhibition; Potency, µM (highest dose often 57.5 µM), inactives show top-dose activity change, negative = inhibition, usual class: inhibitors; hit rate 6.9% among 360,000; P08659; AID 588342;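 further: plate controls were vehicle for no effect and reference inhibitor for full effect; nearly all actives have a fitted effect of over 55% in size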
Target sequence (P08659 whole entry, looked up): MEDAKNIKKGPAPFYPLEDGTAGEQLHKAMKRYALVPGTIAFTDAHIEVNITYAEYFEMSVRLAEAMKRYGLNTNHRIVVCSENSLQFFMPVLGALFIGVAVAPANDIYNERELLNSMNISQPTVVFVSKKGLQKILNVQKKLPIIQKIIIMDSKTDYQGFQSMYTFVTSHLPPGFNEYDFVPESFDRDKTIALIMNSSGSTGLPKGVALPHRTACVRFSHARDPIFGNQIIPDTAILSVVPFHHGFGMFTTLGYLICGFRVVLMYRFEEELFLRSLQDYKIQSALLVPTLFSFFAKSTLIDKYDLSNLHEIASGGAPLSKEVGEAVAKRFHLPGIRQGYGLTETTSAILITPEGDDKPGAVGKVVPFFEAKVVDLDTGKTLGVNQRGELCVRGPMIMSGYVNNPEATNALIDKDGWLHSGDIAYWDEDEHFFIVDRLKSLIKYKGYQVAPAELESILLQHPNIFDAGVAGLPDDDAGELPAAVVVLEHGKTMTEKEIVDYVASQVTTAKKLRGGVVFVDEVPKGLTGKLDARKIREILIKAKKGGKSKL
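Purified P. pyralis luciferase, 10 nM final, with Km-level 10 uM D-luciferin and 10 uM ATP in 50 mM Tris acetate pH 7.5, 10 mM Mg acetate, 0.01% Tween-20, 0.05% BSA; 6-point qHTS titration about 60 µM downward; luminescence read.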
Rab9 prom act: Rab9 promoter activation; hit rate 2.8% among 320,000; Potency, µM (highest dose often 9.22 µM), inactives show top-dose activation, negative = inhibition, actives largely listed as activators; Huh7 Rab9 promoter-luciferase reporter, luminescence, 24 h; further: % of control where 0% means no effect; nearly all actives have a fitted effect of over 60% in size
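Huh7 reporter line, Rab9 promoter upstream of luciferase. Compound exposure 24 h at 37 °C in reduced-serum medium with 10% FBS. Read-out: luminescence.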
* hit, by the source's call; ? = inconclusive; nt = not tested or not shown; ! = a repeat was not active; [ ] = another dose, or the depositor's remark. In the library only some 7.5% were active in any assay of this set; here they are far more common. The call rests on the fitted dose curve; in most records, active means well fitted curve in the direction sought with a large enough effect; inconclusive means small, poorly fitted or top-dose-only effect, or another doubt; inactive means no such curve, though single readings can be large; an effect the other way counts as inactive or inconclusive. Potency means the concentration at half of the fitted maximal effect.

SMILES	ELG1 genotoxic	Luc counter	SMN2 splice enh	NPC1 promoter act	FLuc counter	Rab9 prom act
CS(=O)(=O)c1ccc(-c2cn3cc(C(=O)O)ccc3n2)cc1	-7.5%	-25.7%	-21.0%	1.0%	2.69µM*	-1.9%
CCN(C(=O)COc1ncnc2scc(-c3ccc(F)cc3)c12)C1CCS(=O)(=O)C1 (stereo not given)	18.4µM*	-1.9%	6.6%	0.4%	3.9%	12.8%
COc1ccccc1/C=N/NC(=Nc1ccc(C)cc1)c1nc2ccccc2s1	?	-8.0%	-26.9%	6.1%	16.9µM*	15.7%
O=C(CCCCCNC(=O)N1CCn2c1nc1ccccc12)NCc1ccc(Cl)cc1	-3.2%	nt	nt	-0.8%	23.9µM*	0.3%
CN1CCc2c(sc3c2C(=O)NC(c2ccco2)N3)C1 (stereo not given)	-8.2%	0.1%	9.1%	7.5%	-11.3%	5.5%
COc1ccc(/C=C/C(=O)Nc2c(C(=O)O)[nH]c3ccccc23)cc1OC	-1.1%	nt	nt	2.9%	?	2.2%
CC(C)(C)C(=O)Nc1ccc2oc(-c3cc(F)c(F)cc3Cl)nc2c1	5.17µM*	-0.3%	25.5%	?	2.69µM*	4.47µM*
Cc1cc(C)c(NC(=O)c2c(C)oc3c2C2=NCCN2C=N3)c(C)c1	nt	nt	nt	nt	-0.7%	nt
CCN1CCN(Cc2c(O)ccc3c2O/C(=C\c2ccccc2)C3=O)CC1	-5.7%	0.4%	4.3%	-2.7%	-1.1%	-2.6%
Cn1c(SCc2ccccn2)nnc1-c1cnccn1	10.3%	-2.8%	-2.3%	13.2%	-11.1%	?
CCN(Cc1ccccc1)S(=O)(=O)c1ccc(C(=O)N(CCCN(C)C)c2nc3c(C)c(C)ccc3s2)cc1	-3.4%	nt	nt	-0.9%	0.9%	-15.8%
CN1/C(=C\C=O)C(C)(C)c2ccccc21	-2.0%	-2.8%	-0.1%	-6.4%	-0.9%	-5.8%
CCOC(=O)N1CCN(C(=O)CNC(=O)c2nn(-c3ccc(OC)c(OC)c3)c(=O)c3ccccc23)CC1	-11.4%	nt	nt	-0.2%	6.75µM*	11.5%
CCOC(=O)c1sc(NC(=S)NC(=O)CC(C)C)cc1C	4.2%	-5.8%	-11.3%	22.7%	19µM*	?
O=C(COC(=O)c1cccc(-n2cnnn2)c1)c1ccc(F)cc1	?	nt	nt	3.16µM*	16.9µM*	2.82µM*
CCCCN1C=CC(=C2N=c3cccc([N+](=O)[O-])c3=N2)C=C1	?	?	11.2µM*	?	21.3µM*	?
Cc1ccc(/C=N/Nc2cccc3cccnc23)c(O)c1	?	nt	nt	3.98µM*	1.51µM*	?
COc1ccc(CNC(=O)CCC2N=C3c4ccccc4N=C(SCC(=O)NCCc4ccc(OC)c(OC)c4)N3C2=O)cc1 (stereo not given)	nt	nt	nt	nt	-1.4%	nt
Cc1cc(O)ccc1Nc1nc(-c2sc(N)nc2C)cs1	1.4%	-4.7%	-7.1%	1.3%	?	-8.3%
Cn1c(=O)n(CCOc2ccc(Cl)cc2Cl)c2ccccc21	14.6%	2.1%	-14.9%	-0.3%	-15.8%	2.7%
Cc1ccc(CNC(=O)C2CCN(S(=O)(=O)c3cc(-c4noc(C)n4)ccc3C)CC2)cc1	nt	nt	nt	nt	-1.1%	nt
COc1cc(/C=N/Nc2nc3ccccc3[nH]2)ccc1O	?	-9.2%	62.9%	4.0%	4.78µM*	2.6%
Cc1nn(C)c(C)c1/C=N/NC(=O)c1csc2ccccc12	14.5%	3.4%	-3.5%	-2.3%	16.9µM*	26.0%
CCOc1ccccc1-c1cc(C(=O)N/N=C/c2ccc(O)c(OC)c2)c2ccccc2n1	-14.0%	11.6%	25.1µM*	0.3%	-4.7%	2.8%
COc1ccc(C(=O)Nc2cccc(C(C)=O)c2)cc1OC	18.4%	-16.7%	14.0%	18.2%	?	6.7%
SMILES	ELG1 genotoxic	Luc counter	SMN2 splice enh	NPC1 promoter act	FLuc counter	Rab9 prom act
COc1cc(NC(=O)c2nnn(CC(=O)Nc3cc(C)ccc3C)c2N)cc(OC)c1	nt	nt	nt	nt	-1.8%	nt
O=C(NCc1ccccc1Cl)c1cc2c(s1)-c1ccc(Cl)cc1SC2	nt	nt	-1.8%	nt	-11.2%	nt
CC(C)CN=c1cc(-c2ccccc2)oc2ccc(Cl)cc12	3.5%	0.6%	17.2%	15.9%	?	20.1%
CCn1cc(/C=C(\NC(=O)c2ccccc2F)C(=O)NCCCN2CCOCC2)c2ccccc21	-1.4%	nt	nt	1.4%	5.0%	-3.7%
COc1ccc(C2=CC(=O)CC(C)(C)C2)cc1	7.1%	nt	nt	1.2%	-22.0%	16.9%
COc1ccc(/C=C(/C(=O)c2cccs2)N2C=CC=CC2=C(C#N)C#N)cc1	?	nt	nt	-10.8%	13.5µM*	0.7%
CN1\C(=C/C=C/C=C/C=[N+](C)C)C(C)(C)c2ccccc21	-2.3%	11.2µM*	-26.1%	-16.4%	8.49µM*	-8.1%
Cc1cnc(NC(=O)CCCNC(=O)c2ccc(Cl)cc2)s1	?	nt	nt	26.4%	8.49µM*	?
Cc1ccc(S(=O)(=O)N/N=C\c2ccc3c(c2)OCO3)cc1C	4.2%	nt	nt	0.8%	-12.2%	-3.1%
CCN1CCN(c2ccc(S(=O)(=O)N3CCOCC3)cc2NC(=O)C(C)Oc2ccc(Cl)cc2)CC1 (stereo not given)	-4.1%	nt	nt	0.7%	4.3%	-6.7%
CCC(=O)N1CCc2cc(S(=O)(=O)NCCC(=O)NCc3ccc(C)cc3)ccc21	nt	nt	-6.1%	nt	-3.3%	nt
S=c1[nH]nc(-c2cc3c(s2)-c2ccccc2CC3)o1	?	5.1%	14.1µM*	25.5%	16.9µM*	?
COc1ccc(CCNC(=O)C2CCCN(c3nn4c(=O)cc(C)nc4s3)C2)cc1OC (stereo not given)	-3.2%	-0.1%	9.0%	6.5%	-3.1%	-2.1%
Cc1ccccc1Nc1cc(C(=O)NC2CCC(C)CC2)c2ccccc2n1 (stereo not given)	nt	nt	14.9%	nt	3.7%	nt
COc1cc(C=O)ccc1OCC(=O)N1CCOCC1	0.0%	3.4%	14.6%	-0.4%	-0.1%[2.3 µM]	-1.1%
Cc1ccc(NC(=O)c2noc3c2CCCCC3)cc1C	?	-7.1%	7.94µM*	0.398µM*	1.07µM*	0.631µM*
CC(=O)c1c(C)[nH]c(C(=O)CSc2ccc(F)cc2)c1C	5.6%	nt	nt	?	13.5µM*	17.4%
O=C(Nc1ccc(Br)cc1)c1cccc(C(=O)Nc2ccc(Br)cc2)c1	nt	nt	4.9%	nt	?	nt
CC(=O)c1sc(NC(=O)c2ccc(F)c(F)c2)nc1C	16.4µM*	-6.8%	1.2%	?	?	3.16µM*
